Assay outcomes as filed in PubChem.
GLS inhibitor = inhibitors of human glutaminase (GLS). O94925. GLS enzymatic activity, qHTS titration. Potency, µM (doses to about 45.5 µM), for inactives: at the top dose activity change, negative = inhibition, usual class: inhibitors. hit rate 0.21% among 410,000; further: on the % scale 0 is the no-effect control and ±100 the full control effect
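Enzyme dispensed in phosphate buffer (45 mM, pH 8.2, 0.02% Tween-20), compounds pinned in, then 1 mM L-glutamine solution and the glutamate oxidase–HRP–Amplex Red mix added; fluorescence read immediately and again after 30 min at room temperature.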
APE1 inh = APE1 (human) endonuclease inhibition. hit rate 0.35% among 350,000. recombinant APE1, TAMRA/BHQ-2 abasic DNA cleavage fluorescence. AID 2517. P27695. Potency, µM (titrated, usually from 65.8 µM), for inactives: top-dose activity change, negative = inhibition, most hits filed as inhibitors;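 further: plate controls were vehicle for no effect and reference inhibitor for full effect; nearly all actives have a fitted effect of over 55% in size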
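APE1 at 0.75 nM preincubated 15 min at room temperature with compound. Reaction then started with 50 nM double-stranded THF-abasic substrate labelled with TAMRA/BHQ-2, and 525/598 nm fluorescence read kinetically. Activity taken as third-minus-first read difference, normalized to DMSO and NSC13755 controls.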
Pol iota inh = DNA polymerase iota (human) inhibition | Pol iota fluorescent replication assay, 10 min | Potency, µM (titrated, usually from 115 µM), without a hit: top-dose activity, negative = inhibition, usual class: inhibitors | hit rate 1% among 390,000 | AID 588590
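Fluorescent replication assay read twice, at 0 min and 10 min after adding 50 nM (final) substrate. Enzyme (10 nM) and compounds were first incubated 15 min at room temperature; enzyme-free buffer wells were negative controls.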
POLH inh = DNA polymerase eta (human) inhibition. Potency, µM (titrated, usually from 114 µM), without a hit: at the highest dose activity change, negative = inhibition, usual class: inhibitors. recombinant Pol eta, fluorescent DNA replication assay. hit rate 1.2% among 390,000. Q9Y253. AID 588591; further: on the % scale 0 is the no-effect control and ±100 the full control effect
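Pol eta (10 nM) was preincubated with compounds for 15 min at room temperature, after which fluorescent replication substrate (50 nM final) was added to start the reaction. Fluorescence was read kinetically at 0 and 10 min.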
Pol beta inh = DNA polymerase beta (human) inhibition; hit rate 1.3% among 340,000; Potency, µM (titrated, usually from 114 µM), for the others: top-dose activity change, negative = inhibition, hits mostly inhibitors; AID 485314; Pol beta primer extension/strand displacement, fluorescence kinetic; further: on the % scale 0 is the no-effect control and ±100 the full control effect
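10 nM enzyme + cpd, 15 min RT; start with substrate 50 nM final; read 0 min and after 10 min RT. Corrected, normalized data; 4-parameter Hill curve fit.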
POLK inh = blocks human DNA polymerase kappa activity; Potency, µM (doses to about 107 µM), inactives show at the top dose activity, negative = inhibition, actives largely listed as inhibitors; hit rate 0.53% among 400,000; AID 588579; purified Pol kappa, fluorescent DNA synthesis assay, 10 min; further: on the % scale 0 is the no-effect control and ±100 the full control effect
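Kinetic fluorescence readout at 0 and 10 min followed reaction start with substrate at 50 nM final. Beforehand, enzyme (10 nM Pol kappa) stood 15 min with compound at room temperature; buffer-only wells were negative controls.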
Numbers without * were called inactive; ? = inconclusive; · = no result shown; ! = not confirmed by another sample; [ ] = another dose, or the depositor's remark. Shown are actives, neighbours in structure and some others; about 2.4% of the full set was active somewhere. The call rests on the fitted dose curve; in most records, active means well fitted curve in the direction sought with a large enough effect; inconclusive means small, poorly fitted or top-dose-only effect, or another doubt; inactive means no such curve, though single readings can be large; an effect the other way counts as inactive or inconclusive. Potency means the concentration at half of the fitted maximal effect.

SMILES	GLS inhibitor	APE1 inh	Pol iota inh	POLH inh	Pol beta inh	POLK inh
O=C(O)CN1C(=O)/C(=C/C=C/c2ccccc2)SC1=S	-8.4%	-2.7%	?	-22.2%	-22.6%	-38.6%
Cc1nc(C)c(-c2csc(Nc3ccc(F)cc3)n2)s1	0.1%	-8.3%	8.7%	-24.9%	-8.4%	9.8%
O=C(Nc1ccccc1C(=O)O)/C(=C/c1ccc([N+](=O)[O-])cc1)NC(=O)c1ccc(Br)o1	-3.5%	?	-17.8%	39.8µM*	28.2µM*	-29.3%
COc1ccc(CN2CCNC(=O)C2CC(=O)N2CCCO2)c(OC)c1 (stereo unspecified)	0.8%	3.8%	32.0%	-21.2%	2.3%	2.6%
Cc1ccccc1N1CC(C(=O)Nc2ccc(S(=O)(=O)NCC3CCCO3)cc2)CC1=O (stereo unspecified)	-2.6%	14.7%	34.3%	-5.5%	9.4%	-21.0%
C=CCOc1cccc(/C=N/NC(=O)C(OC)c2ccccc2)c1 (stereo unspecified)	2.2%	37.9%	16.6%	-8.3%	-4.2%	-24.2%
Cn1cccc1C(C(=O)NC1CCCCC1)N(C(=O)Cc1cccs1)C1CC1 (stereo unspecified)	2.7%	28.4%	15.7%	-14.7%	20.4%	4.2%
Cc1csc(SCC(=O)Nc2sc3c(c2C#N)CCC3)n1	28.0%	?	?	?	20µM*	-28.7%
O=C(CSc1ccccc1)Nc1nnc(COc2ccc(Cl)cc2)s1	-14.5%	-1.9%	39.6%	?	20µM*	-24.9%
CCc1cccc(NC(=O)c2cc3c(s2)-c2ccccc2OC3)c1	2.9%	·	-3.7%	-10.5%	?	-9.3%
C(=N\Nc1nc2ccccc2[nH]1)/c1c[nH]c2ccccc12	12.6µM*	-3.6%	163.6%	-31.3%	-18.5%	-8.7%
N#Cc1ccsc1NC(=O)CSc1ncn[nH]1	-4.0%	13.8%	20.0%	-7.6%	1.3%	13.4%
Cc1ccc(S(=O)(=O)N2[C@@H](c3cccc(Cl)c3)C(C(=O)O)=CC[C@H]2c2ccc(Cl)cc2)cc1	17.5%	13.2%	-6.9%	?	·	-19.5%
CC1=C(C#N)C(c2cn(-c3ccccc3)nc2-c2cccs2)C(C#N)=C(C)N1	6.4%	-4.1%	?	-15.8%	-9.3%	-14.0%
COc1ccc2c(c1)c(/C=C/c1cc[n+](C)cc1)cn2C	10.6%	-12.5%	?	-15.2%	89.1µM*	-18.7%
Oc1cccc(C=Nc2cccc3ccccc23)c1O	?	1.1%	11.2µM*	-15.9%	8.91µM*	35.5µM*
COc1cccc([C@@H]2Oc3ccc(Br)cc3C[C@H]2OC(=O)NS(=O)(=O)c2ccc(F)cc2)c1	·	0.1%	·	·	·	·
CCC1(c2ccc(F)cc2)NC(=O)N(CC(=O)Nc2cccc(S(=O)(=O)N3CCCC3)c2)C1=O (stereo unspecified)	-3.1%	·	-28.6%	-14.4%	·	5.5%
Cc1onc(-c2ccccc2)c1C(=O)Nc1sc2c(c1C#N)CCC2	23.3%	-12.0%	20µM*	28.2µM*	20µM*	?
NC(N)=NCCC[C@H](N)C(=O)N1CCC[C@H]1C(=O)N1CCC[C@H]1C(=O)NCC(=O)N[C@@H](Cc1ccccc1)C(=O)N[C@@H](CO)C(=O)N1CCC[C@H]1C(=O)N[C@@H](Cc1ccccc1)C(=O)O	·	-6.3%	·	·	·	16.1%[60.1 µM]
Cc1ccc(/C=C2/Sc3ccc(C(=O)NCc4ccccn4)cc3NC2=O)cc1	17.8µM*	5.2%	?	?	?	0.5%
Cc1ccc(NC(=O)CSc2nc3ccccc3nc2N2CCOCC2)c(C)c1	-3.3%	8.7%	16.8%	-14.4%	-18.5%	11.1%
COc1cc(C2Nc3ccccc3-c3nnc(SCc4ccc(C)cc4)nc3O2)cc(OC)c1O (stereo unspecified)	40.3%	·	?	-2.6%	-2.9%	79.4µM*
Cc1ccc(C)c(NC(=O)Cn2nnc(C(=O)NCc3ccco3)c2N)c1	1.2%	-19.2%	79.4µM*!	-5.7%	-1.0%	3.3%
c1ccc2c(c1)ccn2-n1ccc2ccccc21	·	·	20.1%	·	·	-17.3%
